The list is not random: actives were taken first. Their share in the collection is about 0.85%.
ASM inhibitor = blocks human secretory acid sphingomyelinase | placental ASM, HMU-PC fluorogenic substrate, 60 min | P17405 | hit rate 0.006% among 340,000 | AID 504937 | Potency, µM (doses to about 57.5 µM), for the others: at the highest dose activity change, negative = inhibition, usual class: inhibitors; active means well fitted inhibition curve with a large enough effect; inconclusive means small, poorly fitted or top-dose-only effect; inactive means no such curve, though single readings can be large or run the other way; further: potency means the concentration at half of the fitted maximal effect
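Fluorogenic HMU-PC substrate (9 uM final) is turned over by placental ASM in 60 min at 37 C after a 10 min compound preincubation. Reaction ended by alkaline stop (pH 10), with fluorescence read at 386/447 nm.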
TSHR antag = human thyrotropin receptor antagonism | TSHR-expressing cells, TSH-stimulated cAMP HTRF, 2 h; hits give low values | AID 504810 | hit rate 0.2% among 330,000 | activity change, negative = inhibition, % at 11.5 µM;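 active means activity change below a set negative limit, meaning inhibition stronger than a set level, cut at about -70% in these data; inconclusive means activity change between two set negative limits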; further: on the % scale 0 is the no-effect control and ±100 the full control effect
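Inhibition of cAMP made by TSHR-expressing cells under TSH stimulation (4nM final, EC80; 2 h, 37 deg C) is quantified with a one-step lysis HTRF kit, anti-cAMP cryptate versus cAMP-d2.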
CtBP-E1A blk = inhibitors of CtBP/E1A interaction. activity change, % (test concentration not listed). AlphaScreen GST-E1A/His-CtBP binding, 1536-well; hits give low values. hit rate 0.49% among 340,000; further: on the % scale 0 is the no-effect control and ±100 the full control effect
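In 5 uL wells, 23 nL compound meets equimolar GST-E1A and His-CtBP (5X stock 125 nM each) for 2 h, 37 °C. Beads (5X, 50 ug/mL) then 1 h, 37 °C, dark.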
Chronic BCR inh = chronic active BCR signaling inhibition | ABC-DLBCL IkBa-CBG/CBR reporter, luminescence ratio, 4 h | hit rate 0.05% among 340,000 | Potency, µM (series often up to 46.1 µM), for inactives: top-dose activity change, negative = inhibition, hits mostly inhibitors; active means well fitted inhibition curve with a large enough effect in the signal ratio, with a control signal flat, not every such curve was filed as active; inconclusive means small, poorly fitted or top-dose-only effect, or effect the other way, or a change in a side signal; the % refers to the signal ratio;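 further: potency means the concentration at half of the fitted maximal effect; plate controls were basal doxycycline-induced cells for no effect and cells given 10 µM MG132 for full effect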
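Cell line TMD8 (human ABC DLBCL), stably expressing tet-inducible CBG68-IkBa fusion and CBR; IMDM/0.5% FBS; cpd up to 46 uM; dox induction, 4 h, 37C/5% CO2; dual luminescence; green/red ratio; MG132 control.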
Six1-Eya2 inh = inhibitors of human Six1/Eya2 interaction; Q15475+O00167; AlphaScreen GST-Six1/His-Eya2 binding, biochemical; hits give low values; activity change, % (concentration not given with the values); hit rate 0.56% among 360,000; AID 651725; further: on the % scale 0 is the no-effect control and ±100 the full control effect
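AlphaScreen luminescence read after one hour at 37 °C in darkness. Pin-transferred compounds met GST-Six1 and His-Eya2 protein (5X stock 250 nM/500 nM) plus glutathione donor and Ni-chelate acceptor beads (5X, 50 ug/mL).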
* = called active by the depositor; ? = inconclusive; / = no result given. Unless noted, no stated cut-off is given here; in the data, active means activity change below about -65%; inconclusive means mostly about -30% to -63%; inactive means weaker than that.

SMILES	ASM inhibitor	TSHR antag	CtBP-E1A blk	Chronic BCR inh	Six1-Eya2 inh
CCCC(=O)NC(c1cccc([N+](=O)[O-])c1)c1ccc2cccnc2c1O (stereo not drawn)	/	/	?	/	-91*
Clc1cc2cccnc2c2ccccc12	0%	-4	18	0%	18
Cc1ccc(NC(=O)CN2C=NS(=O)(=O)c3ccccc32)c(C)c1	/	/	/	-7%	/
Cc1nnc(Sc2cc(NCCCO)c([N+](=O)[O-])c3nonc23)s1	-8%	-86*	-20	?	?
COc1cccc(OC)c1C(=O)Nc1cccc(NC(=O)c2cccs2)c1	-1%	-14	/	-7%	-4
CN(Cc1ccco1)c1ncnc2ccc(-c3ccc4c(ccn4C)c3)cc12	1%	60	/	6.5µM*	/
COc1ccc(CC(N)c2csc(Nc3ncccn3)n2)cc1 (stereo not drawn)	/	/	-80*	/	-71*
COc1cc2[nH]c(=S)nc(NCc3ccc(Cl)cc3)c2cc1OC	-10%	10	?	-4%	?
CCCCOC(=O)c1ccc(OC(=O)c2sc3ncn(Cc4ccccc4Cl)c(=O)c3c2C)cc1	/	/	/	-13%	/
COc1ccc(NS(=O)(=O)c2cc(NC(=O)C3=NN(c4ccccc4)C(=O)CC3)ccc2C)cc1	?	/	-9	/	-5
COc1ccc(C)cc1NC(=O)c1ccc2c(c1)N(Cc1cccc(Cl)c1)C(=O)c1ccccc1S2=O (stereo not drawn)	/	/	/	-12%	/
COc1cccc2sc(N3CCN(C(=O)CCS(=O)(=O)c4ccc(F)cc4)CC3)nc12	/	/	/	-21%	/
COC1=C(OC)C(=O)c2ccccc2C1=O	/	14	/	/	/
Cc1ccc(C)c(N2CCN(S(=O)(=O)c3ccc(F)c(C(=O)Nc4ccc(Cl)cc4Cl)c3)CC2)c1	/	/	/	-4%	/
CC(C)(C)c1nn(-c2ccccc2)c2[nH]c(=O)c(CNc3ccc4c(c3)OCCO4)cc12	-9%	-2	3	3%	?
O=C(NCC1CCCO1)C(=O)N/N=C/c1cc(Cl)ccc1O (stereo not drawn)	4%	-5	-94*	-2%	-80*
Nc1ccc(Br)c2c1C(=O)c1ccccc1C2=O	-16%	-8	-75*	?	?
Cc1cccc(NC(=O)Oc2ccc(Cl)c3cccnc23)c1	/	/	?	/	-92*
CCC(NC(=O)CCc1c(C)c2cc3c(-c4ccccc4)coc3cc2oc1=O)C(=O)O (stereo not drawn)	42%	-3	-77*	4%	-23
O=C(O)c1ccc2c(c1)C(=O)N([C@H](Cc1ccc(-c3ccccc3)cc1)C(=O)O)C2=O	/	-1	/	-4%	/
CC(=O)c1ccc(NC(=O)CSc2nnc3ccc(-c4ccc(Cl)cc4)nn23)cc1	/	/	/	0%	/
CCOc1cc(/C=N/Nc2nncc(-c3ccccc3)n2)ccc1O	-3%	1	-25	?	-20
N#C/C(=C/c1ccc(N2CCCC2)c([N+](=O)[O-])c1)c1nc2ccccc2[nH]1	-12%	3	-5	17%	-7
Cc1nc(C(F)(F)F)c(C(=O)N/N=C(\N)c2ccccn2)s1	0%	1	-92*	?	-77*
CC(=O)N/N=C/c1cc(C(C)C)cc(/C=N/NC(C)=O)c1O	3%	-9	-84*	-5%	-74*
SMILES	ASM inhibitor	TSHR antag	CtBP-E1A blk	Chronic BCR inh	Six1-Eya2 inh
CC1(CC(=O)N/N=C/c2cc([N+](=O)[O-])c(O)cc2O)OCCO1	-6%	-13	/	0%	-89*
CCOc1ccc(NC(=O)CSc2nccn2C2CCCC2)cc1	/	/	/	6%	/
O=C(Nc1nc(-c2ccccc2)cs1)c1ccccc1NS(=O)(=O)c1ccc(F)cc1	68%	-85*	-2	?	-10
COc1cc(C(=O)NCC(c2cccs2)S(=O)(=O)c2ccc(F)cc2)cc(OC)c1OC (stereo not drawn)	/	/	/	-2%	/
COc1ccc(N2CC(NC(=O)c3ccc(S(=O)(=O)N4CCOCC4)cc3)CC2=O)cc1OC (stereo not drawn)	/	/	/	-14%	/
O=C(NCc1ccccc1)C1CCCN1S(=O)(=O)c1ccc(F)cc1 (stereo not drawn)	2%	9	-81*	1%	0
Cn1cc(/C=N/NC(N)=S)c2ccccc21	-3%	17	0	?	-11
COc1ccc(NC(=O)C(=O)NCC(c2ccc3c(c2)OCO3)N2CCN(C)CC2)cc1 (stereo not drawn)	/	/	/	-9%	/
N#Cc1ccc(C(=O)NCc2ccc3c(c2)CCN3C(=O)c2ccc(F)cc2)cc1	/	/	/	5%	/

High-throughput results as filed in PubChem BioAssay.
